Screening results (PubChem BioAssay)
TLR4 MyD88 comp: TLR4-MyD88 interaction inhibition in cells; inhibition, % at 8.4 µM; hit rate 0.18% among 200,000; O00206+Q99836; HeLa CL3-4 TLR4/MyD88 BLA complementation, FRET ratio; in the data active = inhibition above about 25%
TLR9-MyD88 block: blocks human TLR9 binding to MyD88 | inhibition, % at 4.98 µM | hit rate 0.21% among 340,000 | AID 504734 | CHO BLA complementation TLR9-MyD88, CCF4 FRET ratio | Q9NR96+Q99836;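 active = inhibition above the mean over all tested compounds plus 3 SD, cut at about 21% in these data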
NOD2-RIPK2 inh: NOD2-RIPK2 protein interaction inhibition; hit rate 0.38% among 360,000; inhibition, % at 4.98 µM; CHO BLA complementation NOD2-RIPK2, CCF4 ratio; O43353; AID 624267; in the data active = inhibition above about 21%
ABHD5 PLIN5 PPI: ABHD5-PLIN5 protein interaction inhibition; Split G. princeps luciferase complementation, luminescence, 4 h; inhibition, % at 4 µM; hit rate 0.78% among 360,000;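 active = inhibition above the mean inhibition across every tested compound plus 3 SD, cut at about 22% in these data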
ABHD5 PLIN5 conf: confirmation of human ABHD5-PLIN5 interaction inhibitors; shares compounds with ABHD5 PLIN5 PPI; biochemical ABHD5-PLIN5 interaction, luminescence; inhibition, % at 4 µM; hit rate 67% among 2,200; AID 651612; in the data active = inhibition above about 23%
HNF4 split-luc: HNF4 split-luciferase signal hit, counter-screen | hit rate 77% among 2,200 | inhibition, % at 4 µM | shares compounds with ABHD5 PLIN5 PPI | HNF4 dimerization, luminescence, biochemical;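 active = mean inhibition across replicate wells exceeding the computed hit threshold, cut at about 13% in these data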;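 also: light from luciferase halves that rejoin when HNF4 fusion proteins dimerize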
Numbers stand for hits; – = inactive; · = not tested or not shown; ! = not confirmed by another sample. Most compounds without a hit are left out; they make up all but 1.2% or so of the library.

SMILES	TLR4 MyD88 comp	TLR9-MyD88 block	NOD2-RIPK2 inh	ABHD5 PLIN5 PPI	ABHD5 PLIN5 conf	HNF4 split-luc
COC(=O)C1=C(O)/C(=C\c2ccc(CNS(=O)(=O)c3ccc(Cl)cc3)o2)N=C1C	–	–	–	32	29	39
CCOC(=O)c1cc2c(=O)n3ccccc3nc2n(Cc2ccco2)c1=NC(=O)c1ccccc1OCC	–	–	–	24.4	–	45.2
CC1(C)CC(=O)C2=C(C1)OC(N)=C([N+](=O)[O-])C2c1cccs1 (stereo not drawn)	–	–	–	–	·	·
CC(O)CNc1ccc(-c2n[nH]c(=O)c3ccccc23)cc1[N+](=O)[O-] (stereo not drawn)	·	–	–	–	·	·
Cc1cc(C)c(NC(=O)CN2CCN3CCCC3C2)c(C)c1 (stereo not drawn)	–	–	–	32!	33	–
Oc1cccc(Nc2nc(N3CCOCC3)nc(N3CCOCC3)n2)c1	·	–	–	25	–	15
Cc1ccccc1Oc1nc2c(C)cccn2c(=O)c1/C=C(\C#N)C(=O)Nc1c(C)n(C)n(-c2ccccc2)c1=O	–	–	–	28	49	35
Cc1ccc(/C=C/C(=O)NCCc2cccc(Cl)c2)o1	·	–	–	39.7	68.4	79.2
Cc1ccc(S(=O)(=O)N(C)C[C@H]2Oc3ncc(Br)cc3C(=O)N([C@H](C)CO)C[C@@H]2C)cc1	·	–	–	–	·	·
CCCN(CCC)CC(O)CN1C(=O)N(CN2C(=O)N(CC(O)CN(CCC)CCC)C(=O)C2(C)C)C(C)(C)C1=O (stereo not drawn)	–	–	–	–	·	·
Cc1ccccc1OCCCN1C(=O)C(=O)c2cccc(C)c21	–	–	–	27	49	48
COc1ccc(/C=C/C(=O)c2cc3cccc(OC)c3oc2=O)cc1	–	–	–	37	64	53
O=C(NCc1ccco1)c1nn2c(C(F)(F)F)cc(-c3cccs3)nc2c1Br	–	–	–	25.8	33.6	61.9
O=c1[nH]c(/C=C/c2ccccc2)c([N+](=O)[O-])c(=O)[nH]1	·	–	–	27	73	62
NC(=O)CCN1CCN(CCOC2Cc3cc(Cl)ccc3Sc3ccccc32)CC1 (stereo not drawn)	–	–	–	25	22	–
COc1cc(C)cc(C(=O)C=Cc2ccccc2)c1O	·	–	–	64	95	75
COc1nc(-c2ccncc2)nc2ccccc12	–	–	–	–	·	·
O=C1C(=Cc2ccco2)CCCC1=Cc1ccco1	·	–	–	39	53	63
O=c1[nH]c(/C=C/c2cccc([N+](=O)[O-])c2)c([N+](=O)[O-])c(=O)[nH]1	·	–	–	25	91	85
COc1ccccc1-c1cc(C(F)(F)F)nc(S(=O)(=O)CCCC(=O)Nc2cccnc2Cl)n1	–	–	–	32	51	69
CC[C@H](C)C(N)c1cn([C@@H](CC(N)=O)C(=O)N2CCNCC2)nn1 (stereo partly drawn)	·	–	–	–	·	·
Cc1cccn2c(=O)c3cc(C#N)c(=NC(=O)c4cccs4)n(CC(C)C)c3nc12	·	–	–	–	·	·
COCCCn1c(=NC(=O)c2ccccc2)c(C#N)cc2c(=O)n3cccc(C)c3nc21	·	–	–	–	·	·
O=C(Cn1cc(COc2ccc(C(=O)c3ccccc3)cc2)nn1)c1ccc(O)cc1	·	–	–	–	·	·
CC(C)(C)NC(=O)CN(Cc1ccc2c(c1)OCO2)C(=O)CNS(=O)(=O)c1ccccc1	·	–	–	–	·	·
SMILES	TLR4 MyD88 comp	TLR9-MyD88 block	NOD2-RIPK2 inh	ABHD5 PLIN5 PPI	ABHD5 PLIN5 conf	HNF4 split-luc
N#Cc1ccc(C(=O)Nn2cnnc2)cc1	·	–	–	–	·	·
CCOC(=O)N1CCN(C(=O)c2ccc3c(=O)n(-c4cc(OC)ccc4OC)c(=S)[nH]c3c2)CC1	–	–	–	–	·	·
O=c1[nH]c(/C=C/c2cccnc2)c([N+](=O)[O-])c(=O)[nH]1	–	–	–	40	56	41
Cc1ccccc1CCN1CCCC(CN(C)C(=O)c2ccc3ncccc3c2)C1 (stereo not drawn)	·	–	–	–	·	·
COc1cc(/C=C(\C#N)c2nc3ccccc3[nH]2)ccc1OC(=O)c1ccco1	–	–	–	–	·	·
O=C(c1cc2ccccc2c(=O)o1)N1CCCCCC1	–	–	–	–	·	·
Cn1c(OCC2CCCO2)nc2cc(-c3ccccc3)sc2c1=O (stereo not drawn)	·	·	–	–	·	·
Cc1ccc(/C=C/C(=O)Nc2ccc(N(C)C)cc2)o1	–	–	–	–	·	·
Oc1c(C(Nc2nc3ccccc3s2)c2ccco2)ccc2cccnc12 (stereo not drawn)	–	–	–	45	–	14
CC(=O)c1ccc(NC(=O)COC(=O)CCN2C(=O)c3cccc([N+](=O)[O-])c3C2=O)cc1	–	–	–	–	·	·
COc1ccc(/C=C2\CCC/C(=C\c3ccc(OC)c(OC)c3OC)C2=O)c(OC)c1OC	·	–	–	37.6	–	15.8
